Assay results as given in PubChem BioAssay AID1210 (NMMLSC, 2008).
Calls of active or inactive are those of the source.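 Rule for the calls: active = blocks over 70% of labeled estradiol binding at 10 µM, or over a set limit at 100 nM; inactive = the rest.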

Target: Estrogen receptor beta (Homo sapiens) (UniProt Q92731)
Assay: ERbeta ligand binders by competition, primary screen, cell-based, Cos7 ERbeta-GFP, flow cytometry (AID 1210);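 note: 0% = DMSO vehicle wells and 100% = complete loss of labeled estradiol signal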
Settings: fluorescent estrogen binding, stronger effect = higher value
[1] = ligand binding inhibition, at 0.1 µM

Sequence of Estrogen receptor beta (Homo sapiens) (Q92731 whole entry, looked up): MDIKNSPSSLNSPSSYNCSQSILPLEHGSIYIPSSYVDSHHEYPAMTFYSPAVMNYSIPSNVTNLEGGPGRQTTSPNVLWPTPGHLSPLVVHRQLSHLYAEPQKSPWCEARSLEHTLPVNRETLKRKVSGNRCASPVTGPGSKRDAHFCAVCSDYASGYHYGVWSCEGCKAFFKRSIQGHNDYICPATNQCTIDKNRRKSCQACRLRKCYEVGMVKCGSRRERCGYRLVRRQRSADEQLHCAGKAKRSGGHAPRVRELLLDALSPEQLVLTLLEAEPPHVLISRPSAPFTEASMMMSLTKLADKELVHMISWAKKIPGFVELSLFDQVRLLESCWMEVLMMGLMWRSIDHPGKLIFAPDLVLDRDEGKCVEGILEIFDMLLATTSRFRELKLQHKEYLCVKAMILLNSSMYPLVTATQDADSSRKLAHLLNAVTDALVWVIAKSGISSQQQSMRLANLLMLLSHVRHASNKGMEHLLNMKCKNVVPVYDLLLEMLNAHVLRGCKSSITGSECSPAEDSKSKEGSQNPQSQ

| Compound | inhibition (at 10 µM) | inhibition [1] |
| --- | --- | --- |
| Oc1ccc(-c2cn3cc(C(F)(F)F)ccc3n2)cc1 | 41% (inactive) | 10% |
| CCc1ccc2nc(NC(=O)c3ccc4c(=O)[nH]c(CN5CCOCC5)nc4c3)sc2c1 | 29% (inactive) | 10% |
| Oc1c(C=Nc2cccc3cccnc23)sc2ccccc12 | 31% (inactive) | 30% |
| COc1ccc(CNC(=O)c2cc(-c3cccs3)on2)cc1 | 39% (inactive) | 23% |
| CC1(C)CCCN(C(=O)c2coc(=O)c(Br)c2)C1 | 49% (inactive) | 18% |
| Cc1cs/c(=N\N=C\c2ccc(O)cc2)n1Cc1ccco1 | 45% (inactive) | 21% |
| CSC1=N/C(=C\c2ccc(Br)o2)C(=O)S1 | 26% (inactive) | 43% |
| CN(C)CC(=O)N1c2ccccc2CCc2ccc(NC(=O)c3ccc(N)cc3)cc21 | 39% (inactive) | 62% |
| CCOc1ccc(C2C3=C(Nc4nc(N)[nH]c(=O)c42)c2ccccc2C3=O)cc1 (stereo unspecified) | 22% (inactive) | 39% |
| Cc1csc(C(C#N)C(=O)c2ccncc2)n1 (stereo unspecified) | 13% (inactive) | 4% |
| O=C(COC(=O)c1ccccc1)NCc1ccco1 | 67% (inactive) | 16% |
| Cc1nn(-c2ccccc2)c(Cl)c1/C=N/Nc1ccc(S(=O)(=O)Nc2ccccc2C(=O)O)cc1[N+](=O)[O-] | 15% (inactive) | 53% |
| CCc1ccc2c(c1)[C@H]1OCC[C@H]1[C@@H](c1cccs1)N2 | 0% (inactive) | 65% |
| CCOc1ccccc1C1C(C#N)=C(N)Nc2onc(-c3ccccc3)c21 (stereo unspecified) | 5% (inactive) | 38% |
| O=c1cc(-c2ccco2)oc2c1ccc1ccccc12 | 49% (inactive) | 22% |
| Nc1ccc2oc(-c3ccc4nc[nH]c4c3)nc2c1 | 62% (inactive) | 2% |
| O=C(Oc1ccc2c(c1)OCO2)c1cc2c(s1)CCC2 | 52% (inactive) | 48% |
| Cc1csc2nc(CCNS(=O)(=O)c3ccc4c(c3)OCCO4)cn12 | 13% (active) | 87% |
| C[C@]12CC[C@@H]3c4ccc(O)cc4C(=O)C[C@H]3[C@@H]1CC[C@@H]2O | 45% (active) | 89% |
| CCOC(=O)c1c(C)[nH]c(C)c1C(=O)CSc1nnc(-c2cc(OC)c(OC)c(OC)c2)o1 | 69% (inactive) | 7% |
| CCc1nc(N)nc(N)c1-c1ccc(Cl)cc1 | 38% (inactive) | 25% |
| O=C(O)C1CSC(c2coc3ccccc3c2=O)N1 (stereo unspecified) | 26% (inactive) | 46% |

| Compound | inhibition (at 10 µM) | inhibition [1] |
| --- | --- | --- |
| Cc1[nH]c2ccc(-c3nnc(SCC(=O)c4ccccc4F)o3)cc2c1C | 18% (inactive) | 28% |
| COc1cccc(C(=O)NC2CCN(C(=O)N3c4ccccc4Sc4ccccc43)CC2)c1 | 43% (inactive) | 17% |
| COc1cc(-c2nc3ccccn3c2/N=C/c2ccccc2)ccc1O | 54% (inactive) | 9% |
| O=C(Cc1cccs1)Nc1ccc(S(=O)(=O)N2CCCCC2)cc1 | 37% (inactive) | 38% |
| Cc1cc(-c2ccccc2)nc2cc(C(N)=O)nn12 | 49% (inactive) | 14% |
| O=C(COC(=O)c1cccc(S(=O)(=O)N2CCc3ccccc3C2)c1)NCc1ccco1 | 29% (inactive) | 5% |
| Fc1ccc2c(c1)[C@H]1OCC[C@H]1[C@@H](c1ccco1)N2 | 37% (inactive) | 1% |
| C=CCn1c(COc2ccccc2F)nnc1SCC(=O)NC(=O)NCc1ccco1 | 24% (inactive) | 2% |
| O=C(CSc1nnc(Nc2ccccc2F)s1)NCc1ccco1 | 4% (inactive) | 48% |
| C/C(N)=C(/C#N)C(=O)CSc1nnnn1-c1ccc(C)cc1 | 27% (inactive) | 57% |
| CCn1c(SCC(=O)Nc2ccc3c(c2)oc2ccccc23)nnc1-c1ccc(N)cc1 | 56% (inactive) | 18% |
| Oc1c(Cl)cc(Cl)cc1Sc1cc(Cl)cc(Cl)c1O | 33% (inactive) | 22% |
| Cc1ccnc(NS(=O)(=O)c2ccc(NC(=O)Cc3cccs3)cc2)n1 | 38% (inactive) | 47% |
| O=C(c1cc2ncc(Br)cn2n1)N1CCN(C(=O)c2ccco2)CC1 | 62% (active) | 67% |
| COc1ccccc1N1CCN(C(=O)c2cc3c(s2)CCC3)CC1 | 22% (inactive) | 4% |
| Cc1ccc(-c2csc(NC(=O)c3ccno3)n2)cc1 | 40% (inactive) | 28% |
| Cc1cccn2c(=O)c3cc(C(=O)O)n(C)c3nc12 | 60% (inactive) | 11% |
| COc1cc(CCC(=O)OCC(=O)Nc2ncc(Cl)cc2Cl)cc(OC)c1OC | 52% (inactive) | 8% |
| NC(=O)c1cccc2c1C(=O)N(C1CCCCC1)C2 | 3% (inactive) | 4% |
| Cc1oc(-c2ccc(Cl)cc2)cc1-c1nn2c(-c3ccoc3C)nnc2s1 | 57% (inactive) | 29% |
| COc1cc(O)c2c(=O)c3c(OC)c(O)ccc3oc2c1 | 41% (inactive) | 25% |
